Assay outcomes deposited in PubChem BioAssay by National Center for Advancing Translational Sciences (NCATS).
Sampled rows, rich in hits. Any-hit rate of the full collection: about 0.57%.
ALOX12 inhib: qHTS Assay for Inhibitors of 12-hLO (12-human lipoxygenase); AID 1452, 2008; Potency, µM (series often up to 57.1 µM), for inactives: top-dose activity change, negative = inhibition, most hits filed as inhibitors; 150,000 tested, 0.12% active; purified 12-hLO, xylenol orange hydroperoxide absorbance; note: potency is the fitted concentration of half-maximal effect; nearly all actives have a fitted effect of over 55% in size
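Purified human 12hLO (150 nM), preincubated 15 min with compound, then 40 uM arachidonic acid for 30 min, room temperature, Hepes pH 7.0 with 0.01% Triton X-100. Hydroperoxide detected by ferrous iron/xylenol orange; 573/405 nm absorbance ratio gives reaction progress.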
IMPase inh: qHTS Assay for Identifying the Cell-Membrane Permeable IMPase Inhibitors. Inositol monophosphatase 1 (Rattus norvegicus), P97697. CHO-M1 cells, IP1 accumulation, HTRF TR-FRET ratio. inhibition (IP1 accumulation), % at 46.1 µM. 120,000 tested, under 10 active; active = well fitted curve in the direction sought with a large enough effect in the signal ratio, not every such curve was filed as active; inconclusive = small, poorly fitted or top-dose-only effect, or a change in a side signal; inactive = no such curve, though single readings can be large or run the other way; the % refers to the signal ratio;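 note: cells stimulated with carbachol in lithium chloride buffer; plate controls were DMSO basal wells for no effect and reference inhibitor wells for full effect; higher means more IMPase inhibition seen as more IP1 and lower FRET ratio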
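CHO-M1 cells (CHO stably expressing M1 receptor), compound up to 46 uM final, stimulated with carbachol (50 uM as added) in buffer with 50mM LiCl, pH 7.4, 30 min at 37C. Cytosolic IP1 read by TR-FRET; AC50 from Hill fits.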
IMPase Li cell: qHTS Assay for Identifying the Cell-Membrane Permeable IMPase Inhibitors: Potentiation with Lithium; Potency, µM (series often up to 59.4 µM), without a hit: at the highest dose activity, negative = IMPase inhibition, hits mostly inhibitors; CHO-M1 cells, IP1 TR-FRET (IP-One), carbachol + lithium; AID 1457, 2008; 210,000 tested, 0.35% active;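 note: IP1 builds up when IMPase is blocked and the TR-FRET signal falls; potency is the fitted concentration of half-maximal effect; plate controls were basal vehicle for no effect and high inhibitor control for full effect; nearly all actives have a fitted effect of over 50% in size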
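Concentration–response in CHO-M1 cells, lithium-potentiated; 30 min at 37C. IP1 detected by competitive TR-FRET after 10 min lysis at RT. Hill-fitted AC50.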
ALOX15B inhib: qHTS Assay for Inhibitors of 15-hLO-2 (15-human lipoxygenase 2) | 110,000 tested, 0.56% active | purified 15hLO-2, xylenol orange hydroperoxide absorbance | Polyunsaturated fatty acid lipoxygenase ALOX15B (Homo sapiens), O15296 | AID 881, 2007 | Potency, µM (titrated, usually from 57.1 µM), inactives show at the highest dose activity change, negative = inhibition, most hits filed as inhibitors; note: potency is the fitted concentration of half-maximal effect; nearly all actives have a fitted effect of over 60% in size
Target sequence (O15296 whole entry, looked up): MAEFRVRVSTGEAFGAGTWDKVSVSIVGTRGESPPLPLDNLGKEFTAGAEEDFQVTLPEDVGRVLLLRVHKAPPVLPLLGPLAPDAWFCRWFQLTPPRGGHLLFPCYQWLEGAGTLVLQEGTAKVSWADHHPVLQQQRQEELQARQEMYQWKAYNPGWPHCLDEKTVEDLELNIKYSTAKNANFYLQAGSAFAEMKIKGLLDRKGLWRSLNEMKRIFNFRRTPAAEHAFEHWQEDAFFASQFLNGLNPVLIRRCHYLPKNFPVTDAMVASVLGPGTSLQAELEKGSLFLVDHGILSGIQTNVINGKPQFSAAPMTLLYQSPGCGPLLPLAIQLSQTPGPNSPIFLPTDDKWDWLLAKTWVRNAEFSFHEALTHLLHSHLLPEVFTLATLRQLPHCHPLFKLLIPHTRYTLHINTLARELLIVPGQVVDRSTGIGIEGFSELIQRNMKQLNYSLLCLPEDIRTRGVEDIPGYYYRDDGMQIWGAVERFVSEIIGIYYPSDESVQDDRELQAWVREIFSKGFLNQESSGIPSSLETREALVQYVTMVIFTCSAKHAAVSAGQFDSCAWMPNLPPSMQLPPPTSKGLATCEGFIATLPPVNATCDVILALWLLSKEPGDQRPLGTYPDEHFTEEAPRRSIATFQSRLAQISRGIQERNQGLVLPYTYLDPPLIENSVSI
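Screening format was qHTS against 50 nM purified 15hLO-2 in Hepes pH 7.5 with detergent. Activity follows hydroperoxide formation from 45 uM arachidonic acid, measured as 573:405 nm absorbance ratio of the ferric-xylenol orange complex.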
* hit, by the source's call; ? = inconclusive; nt = no result given; [ ] = dose if it differs, or a comment. Unless noted, calls come from the whole dose curve; as a rule, active = well fitted curve in the direction sought with a large enough effect; inconclusive = small, poorly fitted or top-dose-only effect, or another doubt; inactive = no such curve, though single readings can be large; an effect the other way counts as inactive or inconclusive. Unless noted, % is set by controls: 0 for no effect and ±100 for the full control effect.

SMILES | ALOX12 inhib | IMPase inh | IMPase Li cell | ALOX15B inhib
CN(Cc1ccco1)c1cc(-c2cccc(NS(C)(=O)=O)c2)ncn1 | nt | nt | -3% | 4%
CC(=O)Nc1nc2ccccc2n1CCOc1ccccc1 | -3% | 8 | 23%[38.3 µM] | 6%
CC(=O)c1cc2cc(O)ccc2o1 | -10% | -15 | 11µM* | -3%
CN1/C(=C\C(=S)NC(=O)c2cccc(Br)c2)C(C)(C)c2ccccc21 | 14µM* | -6 | nt | nt
COc1ccc2[nH]c3c(=S)nc[nH]c3c2c1 | nt | nt | 2.8µM* | nt
CCOc1ccc(CCNC(=O)CSc2nn(-c3ccc(C)c(Cl)c3)c(=S)s2)cc1OCC | -8% | ? | 10µM* | nt
O=C(O)[C@@H](Cc1c[nH]c2ccccc12)C(=O)NO | 1%[11.4 µM] | nt | -13% | -9%[11.4 µM]
COc1cc(O)ccc1-c1nc2ccc(Br)cn2c1Nc1ccccc1C | nt | 11 | nt | nt
CCCCCCCCCCCCCCCCCC(=O)OCC(C)O (configuration not stated) | 0%[0.00818 µM] | nt | 18% | -3%[0.0915 µM]
Oc1ccccc1C1Nc2cccc3cccc(c23)N1 | ? | 4 | 11%[38.3 µM] | 2µM*
S=C(NCc1ccco1)Nc1cccc(Cl)c1 | -5% | 6 | -6% | -13%
COCCn1c(=NC(=O)c2sc3ccccc3c2Cl)sc2cc(S(N)(=O)=O)ccc21 | 2% | nt | 11µM* | nt
CC(C)COc1ccc(CSCCNC(=S)Nc2ccccc2)cc1 | 28µM* | 1 | 21%[38.3 µM] | 25µM*
Cc1ccc(N=c2ssnc2Cl)cc1 | 28µM* | ? | -12%[38.3 µM] | ?
Cc1ccc2nc(SCC(=O)NCc3cccs3)c(C#N)cc2c1 | 6% | ? | 13µM* | -6%
COC(=O)CSc1nc(-c2ccccc2)nc2ccc(F)cc12 | 2% | -16 | ? | -3%
CCOc1ccc(CNc2ccc(N3CCCC3)cc2)cc1 | -29% | 26 | 9% | 5µM*
O=C(c1ccc(Cl)cc1)c1nnc(-c2ccncc2)o1 | -1% | -3 | 10µM* | -1%
COc1ccc(CC(=O)Nc2ccc(-c3nnc(-c4ccccc4)o3)cc2)cc1OC | 6% | -4 | 13µM* | ?
COc1ccccc1CCNC(=O)c1cc(-c2ccccn2)nc2ccc(Br)cc12 | nt | nt | 13µM* | nt
COc1cc(C2C=C(C34CC5CC(CC(C5)C3)C4)NC(=S)N2)cc(OC)c1OC (configuration not stated) | 11µM* | 7 | 29%[38.3 µM] | -27%
Cc1cn(S(=O)(=O)c2ccc(Br)c3ccccc23)cn1 | 0% | ? | 11µM* | 2%
COCCn1c(=O)c(CCc2ccccc2)nc2cnc(Oc3ccccc3)nc21 | nt | nt | -1% | -10%
CCOC(=O)c1sc2nc(C)nc(SCC(=O)N(C)C3CCS(=O)(=O)C3)c2c1C (configuration not stated) | nt | nt | 10µM* | nt
COc1ccccc1CN1CCCC2(CCNCC2)C1 | -3% | nt | 4% | 3%
SMILES | ALOX12 inhib | IMPase inh | IMPase Li cell | ALOX15B inhib
Cc1ccc2cc(C#N)c(SCC(=O)NNC(=O)Cc3ccccc3)nc2c1 | -1% | nt | 13µM* | nt
N#Cc1c(-c2ccccc2)nc(-c2ccccc2)[nH]c1=O | -2% | -11 | 3.5µM* | -3%
CCCCCCN(C(=O)CCCCCN1C(=O)NC(C2CC2)C(C(=O)OCc2ccccc2)=C1C)C(C(=O)NCCCC)c1ccc(OCC(=O)OC)c(C(=O)OC)c1 (configuration not stated) | -3% | nt | 11% | 18%
COC(=O)C1C(O)CC[C@H]2CN3CCc4c([nH]c5ccccc45)C3C[C@H]12 (some centres not stated) | -1% | nt | -2% | 18%
O=C(c1ccco1)N1CCC2(CCN(Cc3ccccc3)CC2)CC1 | -2% | nt | 37% | 4%
CCOc1ccc(Br)cc1C(=O)Nc1ccc(C(=O)NCC(C)C)cc1 | 3% | nt | 10µM* | nt
O=c1[nH]c(=S)c2c(n1-c1ccccc1)CCC2 | -6% | ? | 10µM* | 0%
Cc1nn2c3ccccc3n(CC(=O)c3cccs3)c2nc1=O | nt | nt | 4µM* | nt
COc1ccc2[nH]c(=O)c(CN(C)C(=O)c3ccncc3)cc2c1 | 4% | 4 | 20%[38.3 µM] | -1%
COc1ccc(N2CCN(c3ccc(NC(=O)C4CCCCC4)cc3C#N)CC2)cc1 | 5% | -1 | ? | -16%
O=C(OCC1OC(OC(=O)c2cc(O)c(O)c(OC(=O)c3cc(O)c(O)c(O)c3)c2)[C@@H](OC(=O)c2cc(O)c(O)c(OC(=O)c3cc(O)c(O)c(O)c3)c2)C(OC(=O)c2cc(O)c(O)c(OC(=O)c3cc(O)c(O)c(O)c3)c2)C1OC(=O)c1cc(O)c(O)c(OC(=O)c2cc(O)c(O)c(O)c2)c1)c1cc(O)c(O)c(OC(=O)c2cc(O)c(O)c(O)c2)c1 (some centres not stated) | 0.56µM* | nt | ? | 1.6µM*
COc1ccc2c(C)cc(SCC(=O)Nc3ccc(Cl)cn3)nc2c1 | -3% | nt | 8.9µM* | nt
COc1ccc(NC(=O)C2CCC(CNS(=O)(=O)c3ccc(Br)s3)CC2)cc1OC (configuration not stated) | nt | 9 | nt | nt
O=C(O)CCCCCN1C(=O)/C(=C\c2ccncc2)SC1=S | 4% | nt | 8% | nt
O=C(c1cccc(F)c1)N1CCC2(CC1)CN(c1ccccn1)C2 | 0% | nt | 17% | 3%
N#Cc1ccc(CN2CCCC3(CCN(S(=O)(=O)c4ccccc4)CC3)C2)cc1 | -3% | nt | 16% | 13%
CCN(CC)C(=O)c1sc2nc(-c3cccs3)cc(-c3ccc(Cl)cc3)c2c1N | -1% | ? | ? | ?
CCC(=O)NC(c1cccs1)c1cc([N+](=O)[O-])c2cccnc2c1O (configuration not stated) | 2.8µM* | nt | -1% | nt
CCOC(=O)c1ccc(NC(=S)NCCC2=CCCCC2)cc1 | 25µM* | 5 | 17% | nt
CCOC(=O)c1sc2nc(COC(=O)c3c(F)cccc3F)[nH]c(=O)c2c1C | nt | nt | -2% | nt
Cc1ccc(SCN2CCCCC2)cc1 (tested in a mixture with another compound) | -22%[11.4 µM] | nt | -3% | -10%[11.4 µM]
Cc1ccc(NC(=O)CN2C(=O)S/C(=C/c3ccc(-c4cc(C(=O)O)ccc4C)o3)C2=O)cc1C | -25% | -1 | 39%[38.3 µM] | 20µM*
COc1nc(-c2ccccc2)ccc1-c1noc(-c2ccc(F)cc2)n1 | -8% | 2 | 8.9µM* | 7%
